This passage reports outcome and AC50 results from PubChem BioAssay (EPA / NIEHS).

Assay [1] addresses Glycogen synthase kinase-3 beta (Homo sapiens) (UniProt P49841). The assay is described as follows: NVS_ENZ_hGSK3b: NovaScreen (NVS) Enzymatic Assay for human Glycogen Synthase Kinase-3 beta (GSK3b) (AID 2283165). The method, boiled down: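 Recombinant enzyme with specific fluorescent substrate, 1 h, product separated by electrophoretic mobility shift. Primary duplicate screen at 25 uM; actives (e.g. 30% inhibition) followed in singleton concentration-response to 50 uM. Signal loss fitted versus DMSO.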

Assay [2] has as its target Histone deacetylase 3 (Homo sapiens) (UniProt O15379). The assay is described as follows: NVS_ENZ_hHDAC3: NovaScreen (NVS) Enzymatic Assay for human Histone Deacetylase 3 (HDAC3) (AID 2283163). The method, boiled down: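 Recombinant human HDAC3 with fluorescent substrate, 1 h after dosing; product separated from substrate by electrophoretic mobility shift and read by fluorescence. Primary screen at 25 uM in duplicate; actives (e.g. ≥30% inhibition) retested in concentration-response up to 50 uM.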

The target in assay [3] is human Mitogen- and Stress-activated Protein Kinase-1 (Msk1), RPS6KA5 (gene 9252) (UniProt O75582). The assay is described as follows: NVS_ENZ_hMsk1: NovaScreen (NVS) Enzymatic Assay for human Mitogen- and Stress-activated Protein Kinase-1 (Msk1) (AID 2283187). The method, boiled down: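 Recombinant kinase with fluorescent substrate; product separated by electrophoretic mobility shift, read 1 h after dosing. Screened in duplicate at 25 uM; hits (e.g. ≥30% inhibition) tested in concentration–response up to 50 uM. DMSO baseline.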
Chain of human Mitogen- and Stress-activated Protein Kinase-1 (Msk1), RPS6KA5 (gene 9252) (O75582 whole entry, looked up): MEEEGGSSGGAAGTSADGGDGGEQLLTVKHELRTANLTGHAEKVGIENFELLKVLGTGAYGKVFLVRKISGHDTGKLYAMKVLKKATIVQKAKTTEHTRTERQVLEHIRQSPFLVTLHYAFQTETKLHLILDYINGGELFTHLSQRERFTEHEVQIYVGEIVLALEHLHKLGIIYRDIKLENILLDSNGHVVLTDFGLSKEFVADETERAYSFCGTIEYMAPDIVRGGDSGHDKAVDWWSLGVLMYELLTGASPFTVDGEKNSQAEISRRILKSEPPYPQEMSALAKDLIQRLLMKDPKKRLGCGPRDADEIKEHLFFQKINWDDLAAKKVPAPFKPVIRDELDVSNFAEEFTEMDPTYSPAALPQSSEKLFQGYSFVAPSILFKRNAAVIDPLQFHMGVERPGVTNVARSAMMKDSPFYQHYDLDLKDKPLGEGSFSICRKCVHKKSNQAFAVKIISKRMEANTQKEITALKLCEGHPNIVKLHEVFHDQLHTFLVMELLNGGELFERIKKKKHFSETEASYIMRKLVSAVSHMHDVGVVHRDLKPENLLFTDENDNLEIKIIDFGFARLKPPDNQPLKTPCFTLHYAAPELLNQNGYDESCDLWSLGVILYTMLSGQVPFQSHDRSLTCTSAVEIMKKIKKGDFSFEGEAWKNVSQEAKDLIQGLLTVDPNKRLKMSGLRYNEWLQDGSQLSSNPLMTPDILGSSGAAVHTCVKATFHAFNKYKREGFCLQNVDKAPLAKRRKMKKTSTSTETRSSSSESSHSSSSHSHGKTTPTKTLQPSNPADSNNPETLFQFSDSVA

Assay [4] deals with human Phosphodiesterase 5 (PDE5), PDE5A (gene 8654) (UniProt O76074). The assay is described as follows: NVS_ENZ_hPDE5: NovaScreen (NVS) Enzymatic Assay for human Phosphodiesterase 5 (PDE5) (AID 2283194). A digest of the protocol:
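Recombinant human PDE5 with specific substrate, read 1 h after dosing by fluorescence with electrophoretic mobility-shift separation of substrate and product. Initial single-concentration duplicate screen at 25 uM, actives followed in concentration series; loss of activity versus DMSO.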

Assay [5] has as its target human Phosphodiesterase 10 (PDE10), PDE10A (gene 10846) (UniProt Q9Y233). The assay is described as follows: NVS_ENZ_hPDE10: NovaScreen (NVS) Enzymatic Assay for human Phosphodiesterase 10 (PDE10) (AID 2283195). The method, boiled down:
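PDE10A, cell-free; 1 h incubation; fluorescence intensity + electrophoretic mobility shift separating substrate/product; DMSO = baseline; 25 uM duplicate primary, CRC up to 50 uM.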

Assay [6] deals with human Phosphoinositide 3-kinase alpha (PI3Ka), PIK3CA (gene 5290) (UniProt P42336). The assay is described as follows: NVS_ENZ_hPI3Ka: NovaScreen (NVS) Enzymatic Assay for human Phosphoinositide 3-kinase alpha (PI3Ka) (AID 2283196). A digest of the protocol:
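Chemicals were first screened at 25 uM in duplicate, then hits were run as concentration series up to 50 uM. Enzyme activity was measured by fluorescence after mobility-shift separation, with loss of signal relative to DMSO taken as activity.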

Assay [7] has as its target human Insulin Receptor (InsR), INSR (gene 3643) (UniProt P06213). The assay is described as follows: NVS_ENZ_hInsR: NovaScreen (NVS) Enzymatic Assay for human Insulin Receptor (InsR) (AID 2283168). A digest of the protocol: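 Fluorescent substrate phosphorylation by recombinant kinase, product resolved by electrophoretic mobility shift, read 1 h after dosing. Screened in duplicate at 25 uM; hits (e.g., 30% inhibition) run in concentration-response to 50 uM; DMSO as baseline.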

The target of assay [8] is human Janus Kinase 2 (Jak2), JAK2 (gene 3717) (UniProt O60674). The assay is described as follows: NVS_ENZ_hJak2: NovaScreen (NVS) Enzymatic Assay for human Janus Kinase 2 (Jak2) (AID 2283169). The method, boiled down: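 Cell-free recombinant human JAK2 enzyme activity assay, fluorescence/electrophoretic mobility shift read 1 h after dosing. Screened in duplicate at 25 uM, then concentration-response up to 50 uM; activity as signal loss relative to DMSO.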
Chain of human Janus Kinase 2 (Jak2), JAK2 (gene 3717) (O60674 whole entry, looked up): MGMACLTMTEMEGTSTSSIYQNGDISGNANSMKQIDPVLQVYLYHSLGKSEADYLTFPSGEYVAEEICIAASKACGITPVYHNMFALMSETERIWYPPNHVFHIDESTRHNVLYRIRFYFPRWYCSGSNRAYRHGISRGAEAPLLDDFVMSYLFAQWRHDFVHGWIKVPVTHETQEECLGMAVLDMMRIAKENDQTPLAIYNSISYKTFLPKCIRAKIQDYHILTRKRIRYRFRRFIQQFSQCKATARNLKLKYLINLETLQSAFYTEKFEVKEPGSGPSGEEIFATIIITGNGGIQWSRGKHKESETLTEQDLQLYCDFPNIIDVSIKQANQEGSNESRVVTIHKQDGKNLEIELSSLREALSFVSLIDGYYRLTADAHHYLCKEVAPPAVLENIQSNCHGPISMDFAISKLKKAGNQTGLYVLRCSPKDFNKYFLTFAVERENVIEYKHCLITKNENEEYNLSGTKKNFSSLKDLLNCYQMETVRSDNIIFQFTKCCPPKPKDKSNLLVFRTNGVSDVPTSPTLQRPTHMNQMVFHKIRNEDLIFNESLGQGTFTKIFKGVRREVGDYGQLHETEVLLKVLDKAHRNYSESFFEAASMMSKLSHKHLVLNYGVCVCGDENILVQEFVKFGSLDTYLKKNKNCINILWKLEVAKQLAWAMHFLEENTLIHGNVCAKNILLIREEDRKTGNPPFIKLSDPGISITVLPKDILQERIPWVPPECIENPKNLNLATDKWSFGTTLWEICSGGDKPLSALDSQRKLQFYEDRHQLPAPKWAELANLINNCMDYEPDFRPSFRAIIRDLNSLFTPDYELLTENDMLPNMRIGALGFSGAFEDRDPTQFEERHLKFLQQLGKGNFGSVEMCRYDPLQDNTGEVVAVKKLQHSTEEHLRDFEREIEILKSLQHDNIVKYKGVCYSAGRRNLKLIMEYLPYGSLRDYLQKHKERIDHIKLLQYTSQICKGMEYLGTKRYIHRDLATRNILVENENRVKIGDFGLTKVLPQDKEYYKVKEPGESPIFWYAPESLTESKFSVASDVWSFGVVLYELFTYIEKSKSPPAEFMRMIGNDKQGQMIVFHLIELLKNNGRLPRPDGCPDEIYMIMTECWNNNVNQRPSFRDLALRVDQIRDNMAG

Assay [9] addresses Mitogen-activated protein kinase 3 (Homo sapiens) (UniProt P27361). The assay is described as follows: NVS_ENZ_hMAPK3: NovaScreen (NVS) Enzymatic Assay for human Mitogen-Activated Protein Kinase 3 (MAPK 3) (AID 2283177). The method, boiled down: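 Cell-free enzymatic assay with recombinant protein and specific substrate; fluorescence and electrophoretic mobility shift read-out 1 h after dosing. Primary screen duplicate at 25 uM; actives then run in concentration-response up to 50 uM, loss of signal versus DMSO.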

The target in assay [10] is human FYN Proto-Oncogene, Src family Tyrosine Kinase (Fyn), FYN (gene 2534) (UniProt P06241). The assay is described as follows: NVS_ENZ_hFyn: NovaScreen (NVS) Enzymatic Assay for human FYN Proto-Oncogene, Src family Tyrosine Kinase (Fyn) (AID 2283161). A digest of the protocol: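 Recombinant enzyme with fluorescent substrate, product separated by electrophoretic mobility shift; read 1 h after dosing. Duplicate 25 uM single-point screen, actives retested in concentration series; loss of signal vs DMSO.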
Chain of human FYN Proto-Oncogene, Src family Tyrosine Kinase (Fyn), FYN (gene 2534) (P06241 whole entry, looked up): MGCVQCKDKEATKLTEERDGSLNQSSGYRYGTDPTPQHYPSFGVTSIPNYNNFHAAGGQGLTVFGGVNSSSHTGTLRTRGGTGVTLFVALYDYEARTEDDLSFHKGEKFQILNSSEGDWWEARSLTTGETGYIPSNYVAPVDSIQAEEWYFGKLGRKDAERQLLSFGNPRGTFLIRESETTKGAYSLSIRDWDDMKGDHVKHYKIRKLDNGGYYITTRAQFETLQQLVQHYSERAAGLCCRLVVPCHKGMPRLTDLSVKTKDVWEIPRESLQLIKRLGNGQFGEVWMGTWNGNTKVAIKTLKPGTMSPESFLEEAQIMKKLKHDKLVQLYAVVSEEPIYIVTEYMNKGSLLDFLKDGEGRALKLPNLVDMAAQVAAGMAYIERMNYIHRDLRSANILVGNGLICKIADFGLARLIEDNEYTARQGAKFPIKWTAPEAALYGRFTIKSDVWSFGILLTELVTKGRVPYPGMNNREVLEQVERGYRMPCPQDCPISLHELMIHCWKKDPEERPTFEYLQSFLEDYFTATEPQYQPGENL

For assay [11], the target named is cAMP-dependent protein kinase catalytic subunit alpha (Homo sapiens) (UniProt P17612). The assay is described as follows: NVS_ENZ_hPKA: NovaScreen (NVS) Enzymatic Assay for human Protein Kinase A (PKA) (AID 2283192). A digest of the protocol: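 Recombinant human PKA with specific fluorescent substrate, product separated by electrophoretic mobility shift, read 1 h after dosing. Primary screen at 25 uM in duplicate; actives then run in concentration-response up to 50 uM, activity relative to DMSO.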

Assay [12] has as its target human Phosphodiesterase 4A1 (PDE4A1), PDE4A (gene 5141) (UniProt P27815). The assay is described as follows: NVS_ENZ_hPDE4A1: NovaScreen (NVS) Enzymatic Assay for human Phosphodiesterase 4A1 (PDE4A1) (AID 2283191). The method, boiled down: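 Cell-free recombinant human PDE4A1 with fluorescent substrate; product separated by electrophoretic mobility shift, 1 h. Screened at 25 uM, then up to 50 uM in concentration-response; loss of signal fitted against DMSO.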

In assay [13] the target is human MAP Kinase-Activated Protein Kinase 2 (MAPKAPK2), MAPKAPK2 (gene 9261) (UniProt P49137). The assay is described as follows: NVS_ENZ_hMAPKAPK2: NovaScreen (NVS) Enzymatic Assay for human MAP Kinase-Activated Protein Kinase 2 (MAPKAPK2) (AID 2283178). The method, boiled down: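 Cell-free recombinant human MAPKAPK2 activity measured by fluorescence with electrophoretic mobility shift separation of substrate and product, 1 hr after dosing. Loss of signal versus DMSO; primary screen at 25 uM, concentration-response up to 50 uM.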

Assay [14] deals with human c-Jun N-terminal Kinases (JNK2), MAPK9 (gene 5601) (UniProt P45984). The assay is described as follows: NVS_ENZ_hJNK2: NovaScreen (NVS) Enzymatic Assay for human c-Jun N-terminal Kinases (JNK2) (AID 2283171). A digest of the protocol: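 Cell-free recombinant human JNK2 activity assay; fluorescent substrate and product separated by electrophoretic mobility shift, read 1 h after dosing. Primary duplicate screen at 25 uM; actives run in concentration-response up to 50 uM, relative to DMSO.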

Assay [15] concerns the target Collagenase 3 (Homo sapiens) (UniProt P45452). The assay is described as follows: NVS_ENZ_hMMP13: NovaScreen (NVS) Enzymatic Assay for human Matrix Metalloproteinase-13 (MMP13) (AID 2283182). A digest of the protocol:
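Recombinant MMP13 cleaving fluorescent substrate, cell-free, measured 1 h after dosing. Primary duplicate screen at 25 uM; actives tested in concentration-response up to 50 uM; loss of signal relative to DMSO.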

The target in assay [16] is human Matrix Metalloproteinase-3 (MMP3), MMP3 (gene 4314) (UniProt P08254). The assay is described as follows: NVS_ENZ_hMMP3: NovaScreen (NVS) Enzymatic Assay for human Matrix Metalloproteinase-3 (MMP3) (AID 2283185). The method, boiled down:
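Cell-free recombinant human MMP3 activity, fluorescence intensity read 1 h after dosing. Primary screen duplicate at 25 uM, actives retested in concentration series; loss of signal vs DMSO baseline.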

For assay [17], the target named is human Matrix Metalloproteinase-7 (MMP7), MMP7 (gene 4316) (UniProt P09237). The assay is described as follows: NVS_ENZ_hMMP7: NovaScreen (NVS) Enzymatic Assay for human Matrix Metalloproteinase-7 (MMP7) (AID 2283183). A digest of the protocol:
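Cell-free fluorescence enzymatic assay read 1 h after compound addition, activity loss analyzed against DMSO. Primary duplicate testing at 25 uM; compounds meeting threshold rerun in singleton concentration-response up to 50 uM.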

Assay [18] deals with human Matrix Metalloproteinase-2 (MMP2), MMP2 (gene 4313) (UniProt P08253). The assay is described as follows: NVS_ENZ_hMMP2: NovaScreen (NVS) Enzymatic Assay for human Matrix Metalloproteinase-2 (MMP2) (AID 2283184). The method, boiled down:
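Cell-free recombinant MMP2 activity with a fluorescent substrate, read 1 h after dosing. Primary screen in duplicate at 25 uM; actives then run in concentration series; loss of signal fitted versus DMSO.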

In assay [19] the target is human Matrix Metalloproteinase-9 (MMP9), MMP9 (gene 4318) (UniProt P14780). The assay is described as follows: NVS_ENZ_hMMP9: NovaScreen (NVS) Enzymatic Assay for human Matrix Metalloproteinase-9 (MMP9) (AID 2283190).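 Note: cell-free recombinant MMP9 protease activity read by fluorescent substrate signal; active means inhibition seen as loss of fluorescence signal versus DMSO.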 A digest of the protocol:
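Inhibition was scored as loss of fluorescence signal against DMSO controls. The recombinant protease was exposed to chemicals for 1 hour before reading; initial testing used 25 uM in duplicate.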

Inconclusive results are not listed. Active and inactive are the calls of the source. Rule for the calls: active = hit-call score of the fitted dose curve at least 0.9, where 1 is the maximum; inconclusive = response in the unintended direction; inactive = score below 0.9.

Chain of human Phosphoinositide 3-kinase alpha (PI3Ka), PIK3CA (gene 5290) (P42336 whole entry, looked up): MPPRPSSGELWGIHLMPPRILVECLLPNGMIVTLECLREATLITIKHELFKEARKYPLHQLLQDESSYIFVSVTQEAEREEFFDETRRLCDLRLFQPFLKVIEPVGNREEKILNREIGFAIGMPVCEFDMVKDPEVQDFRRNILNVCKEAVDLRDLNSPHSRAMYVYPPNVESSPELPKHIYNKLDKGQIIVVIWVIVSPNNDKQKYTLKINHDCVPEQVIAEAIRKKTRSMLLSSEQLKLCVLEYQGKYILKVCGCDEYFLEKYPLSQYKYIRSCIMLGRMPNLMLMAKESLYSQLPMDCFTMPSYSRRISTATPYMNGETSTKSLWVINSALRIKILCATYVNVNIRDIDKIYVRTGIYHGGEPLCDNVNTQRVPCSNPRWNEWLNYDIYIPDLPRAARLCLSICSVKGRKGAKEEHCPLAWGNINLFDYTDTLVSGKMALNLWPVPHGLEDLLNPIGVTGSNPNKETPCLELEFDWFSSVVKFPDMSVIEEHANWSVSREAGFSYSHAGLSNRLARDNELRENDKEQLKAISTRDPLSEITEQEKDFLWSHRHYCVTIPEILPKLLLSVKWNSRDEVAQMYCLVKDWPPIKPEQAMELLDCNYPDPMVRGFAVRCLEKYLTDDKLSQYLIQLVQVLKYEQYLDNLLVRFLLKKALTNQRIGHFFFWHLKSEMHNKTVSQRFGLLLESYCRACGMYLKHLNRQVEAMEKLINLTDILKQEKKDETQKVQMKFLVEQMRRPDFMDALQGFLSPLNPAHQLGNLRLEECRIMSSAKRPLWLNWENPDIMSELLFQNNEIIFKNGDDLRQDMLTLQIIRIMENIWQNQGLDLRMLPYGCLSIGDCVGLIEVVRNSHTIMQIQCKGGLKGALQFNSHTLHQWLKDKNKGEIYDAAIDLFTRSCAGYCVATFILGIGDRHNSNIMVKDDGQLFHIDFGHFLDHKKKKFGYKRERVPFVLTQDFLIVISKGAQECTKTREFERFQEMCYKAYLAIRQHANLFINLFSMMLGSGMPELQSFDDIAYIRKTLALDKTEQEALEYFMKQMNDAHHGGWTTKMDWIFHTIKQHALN
Chain of Histone deacetylase 3 (Homo sapiens) (O15379 whole entry, looked up): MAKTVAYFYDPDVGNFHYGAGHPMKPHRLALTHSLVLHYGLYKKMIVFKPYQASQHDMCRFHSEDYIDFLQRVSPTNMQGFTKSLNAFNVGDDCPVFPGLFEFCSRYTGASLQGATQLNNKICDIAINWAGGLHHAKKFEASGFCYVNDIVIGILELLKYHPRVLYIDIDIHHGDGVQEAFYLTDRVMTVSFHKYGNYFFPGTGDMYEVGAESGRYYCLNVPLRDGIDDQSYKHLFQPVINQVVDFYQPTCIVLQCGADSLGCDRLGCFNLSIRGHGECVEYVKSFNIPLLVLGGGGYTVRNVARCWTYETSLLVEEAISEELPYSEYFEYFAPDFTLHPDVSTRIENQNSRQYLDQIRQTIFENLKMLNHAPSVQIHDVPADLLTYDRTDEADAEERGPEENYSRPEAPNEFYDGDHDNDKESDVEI
Chain of Mitogen-activated protein kinase 3 (Homo sapiens) (P27361 whole entry, looked up): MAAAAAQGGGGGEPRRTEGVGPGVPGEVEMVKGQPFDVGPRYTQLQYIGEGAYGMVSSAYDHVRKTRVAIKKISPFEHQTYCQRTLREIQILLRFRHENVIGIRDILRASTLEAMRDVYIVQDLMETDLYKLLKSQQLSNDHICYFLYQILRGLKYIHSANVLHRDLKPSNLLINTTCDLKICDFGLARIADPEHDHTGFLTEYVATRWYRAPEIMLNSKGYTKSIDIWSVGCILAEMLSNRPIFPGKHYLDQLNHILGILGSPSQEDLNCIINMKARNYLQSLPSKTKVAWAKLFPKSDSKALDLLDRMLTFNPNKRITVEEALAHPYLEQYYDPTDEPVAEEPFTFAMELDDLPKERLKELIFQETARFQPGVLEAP
Chain of Glycogen synthase kinase-3 beta (Homo sapiens) (P49841 whole entry, looked up): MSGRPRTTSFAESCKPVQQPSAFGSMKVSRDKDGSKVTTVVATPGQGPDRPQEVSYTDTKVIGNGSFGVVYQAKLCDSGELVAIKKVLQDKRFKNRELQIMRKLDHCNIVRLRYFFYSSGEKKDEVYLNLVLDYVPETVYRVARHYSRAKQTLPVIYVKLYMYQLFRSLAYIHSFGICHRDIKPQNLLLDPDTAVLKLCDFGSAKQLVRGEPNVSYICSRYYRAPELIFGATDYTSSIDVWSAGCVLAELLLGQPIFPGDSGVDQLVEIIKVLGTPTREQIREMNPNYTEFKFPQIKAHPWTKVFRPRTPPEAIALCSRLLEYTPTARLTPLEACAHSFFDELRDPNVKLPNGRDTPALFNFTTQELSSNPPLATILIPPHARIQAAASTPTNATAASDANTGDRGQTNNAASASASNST
Chain of human Matrix Metalloproteinase-7 (MMP7), MMP7 (gene 4316) (P09237 whole entry, looked up): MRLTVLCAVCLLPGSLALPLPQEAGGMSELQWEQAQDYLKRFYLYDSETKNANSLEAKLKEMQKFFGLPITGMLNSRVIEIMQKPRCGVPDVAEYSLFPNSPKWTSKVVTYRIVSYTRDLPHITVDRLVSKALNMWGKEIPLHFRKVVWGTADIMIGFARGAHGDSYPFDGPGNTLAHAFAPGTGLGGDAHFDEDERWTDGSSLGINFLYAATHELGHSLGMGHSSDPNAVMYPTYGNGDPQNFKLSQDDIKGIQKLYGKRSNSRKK

Regarding `c1ccc(C(O[C@@H]2CCCN(CCc3ccc4c(c3)OCO4)C2)c2ccccc2)cc1`, in assay [1], the outcome was inactive.
For the compound `OCc1ccccc1`, the compound was called inactive in assay [1].
Regarding `Cc1nc(-c2ccccn2)ncc1C(=O)Nn1cc(C)c2cc(F)ccc21`, the call in assay [2], in assay [3], in assay [4], in [5] and in assay [6] was inactive.
In the case of `NC(=O)NN=Cc1ccc([N+](=O)[O-])o1`, in assay [2], the AC50 (in general, the concentration giving half of the maximal activity seen) is 1.26 µM (active). In assay [1], the call was inactive.
Regarding `O=C(O)c1cccc(C[C@@H]2COc3ccc(OCc4nc5cc(F)ccc5s4)cc3[C@@H]2O)c1`, the outcome in assay [1] was inactive.
`CCCOc1ccc(S(=O)(=O)N2CCN(CC)CC2)cc1-c1nc2c(CC)n(Cc3ccccn3)nc2c(=O)[nH]1`: in assay [7], the compound was classed as inactive.
`OC(Cn1cncn1)(Cn1cncn1)c1ccc(F)cc1F`: the compound was called inactive in assay [8].
For the compound `O=c1[nH]cnc2c1ncn2[C@H]1CC[C@@H](CO)O1`, the compound was classed as inactive in [2], in assay [1], in [9], in assay [3], in assay [5] and in assay [6].
Turning to `CCCCCCCC/C=C\CCCCCCCC(=O)OC[C@@H](O)[C@H]1OC[C@H](O)[C@H]1O`, the compound was classed as inactive in assay [10], in [1], in assay [9], in [3], in assay [11] and in [4]. Moreover, in [6], the result was inactive.
Consider `OC[C@H]1O[C@@H]2O[C@H]3[C@H](O)[C@@H](O)[C@@H](O[C@H]4[C@H](O)[C@@H](O)[C@@H](O[C@H]5[C@H](O)[C@@H](O)[C@@H](O[C@H]6[C@H](O)[C@@H](O)[C@@H](O[C@H]7[C@H](O)[C@@H](O)[C@@H](O[C@H]1[C@H](O)[C@H]2O)O[C@@H]7CO)O[C@@H]6CO)O[C@@H]5CO)O[C@@H]4CO)O[C@@H]3CO`, for which, in [1], the compound was called inactive.
The same measure, in the same setting: under `CCCCCCCC1CCC(=O)O1` (configuration not stated) stands “inactive”.
Regarding `O=C(O)c1ccc2c(c1)nc(C(=O)NC1CCN(C3CC3)CC1)n2Cc1cc(-c2ccc(Cl)s2)on1`, the compound was called inactive in assay [1], in assay [8], in assay [9] and in assay [12]. Moreover, the AC50 in assay [4] was 3.95 µM (active).
Regarding `CCCCC(CC)C(=O)OCCOCCOCCOC(=O)C(CC)CCCC` (configuration not stated), the compound was called inactive in assay [13].
For the compound `C[C@]12C=CC(=O)C=C1CC[C@H]1[C@@H]3C[C@@H](O)[C@](O)(C(=O)CO)[C@@]3(C)C[C@H](O)[C@@]12F`, the call in [1] was inactive.
As for `CCCC(CCC)C(=O)O`, the compound was classed as inactive in assay [10], in assay [1], in [14], in [9], in [3] and in assay [12]. The call in assay [11] and in assay [6] was inactive.
Regarding `OCCNCCO`, in assay [1], the outcome was inactive.
Take `COc1cc2c(c(OC)c1OC)-c1ccc(OC)c(=O)cc1[C@@H](NC(C)=O)CC2`: the compound was classed as inactive in [2] and in [16]. Moreover, the AC50 in [15] is 25.7 µM (active).
On to `CC[C@H](C)C(=O)O[C@H]1C[C@H](O)C=C2C=C[C@H](C)[C@H](CC[C@@H](O)C[C@@H](O)CC(=O)O)[C@H]21`, for which the outcome in [9], in [17], in [18], in assay [19] and in assay [6] was inactive.
Turning to `CCc1ccc(O)c(C(C)(C)C)c1`, in assay [8], the compound was classed as inactive.
